# Assay results: the supplement of paper PMC4466140
# Target: AgAbp1
# Assay: SPOT peptide array binding signal intensity (averaged, normalized) (arbitrary units (background-subtracted, floor 0; scale differs between SH3 domains)); higher = stronger binding of the SH3 domain to the peptide
# How it was run: (§1)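 The binding signal is the normalized, background-subtracted spot intensity averaged over replicates; its arbitrary units differ between domains. It was obtained by incubating 10 μg/ml GST-fused SH3 domains from four yeast species overnight at 4°C in TBS-based blocking buffer on cellulose membranes with synthetic 15-mer peptides, cysteines replaced by serines, then detecting with anti-GST antibody, HRP anti-mouse secondary and luminol.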
row,Binder,SPOT peptide array binding signal intensity
1,IKKRNKIRLPSGSPE,286

# Target: AgBbc1
# Assay: as above
# How it was run: as §1
row,Binder,SPOT peptide array binding signal intensity
1,IKKRNKIRLPSGSPE,23.8

# Target: AgBem1-D1
# Assay: as above
# How it was run: as §1
row,Binder,SPOT peptide array binding signal intensity
1,IKKRNKIRLPSGSPE,55

# Target: AgBzz1-D1
# Assay: as above
# How it was run: as §1
row,Binder,SPOT peptide array binding signal intensity
1,IKKRNKIRLPSGSPE,22

# Target: AgBzz1-D2
# Assay: as above
# How it was run: as §1
row,Binder,SPOT peptide array binding signal intensity
1,IKKRNKIRLPSGSPE,34.5

# Target: AgCyk3
# Assay: as above
# How it was run: as §1
row,Binder,SPOT peptide array binding signal intensity
1,IKKRNKIRLPSGSPE,7

# Target: AgFus1
# Assay: as above
# How it was run: as §1
row,Binder,SPOT peptide array binding signal intensity
1,IKKRNKIRLPSGSPE,279

# Target: AgHof1
# Assay: as above
# How it was run: as §1
row,Binder,SPOT peptide array binding signal intensity
1,IKKRNKIRLPSGSPE,52.5

# Target: AgHse1
# Assay: as above
# How it was run: as §1
row,Binder,SPOT peptide array binding signal intensity
1,IKKRNKIRLPSGSPE,766

# Target: AgLsb1
# Assay: as above
# How it was run: as §1
row,Binder,SPOT peptide array binding signal intensity
1,IKKRNKIRLPSGSPE,7

# Target: AgLsb4
# Assay: as above
# How it was run: as §1
row,Binder,SPOT peptide array binding signal intensity
1,IKKRNKIRLPSGSPE,97

# Target: AgMyo5
# Assay: as above
# How it was run: as §1
row,Binder,SPOT peptide array binding signal intensity
1,IKKRNKIRLPSGSPE,1.75

# Target: AgNbp2
# Assay: as above
# How it was run: as §1
row,Binder,SPOT peptide array binding signal intensity
1,IKKRNKIRLPSGSPE,202

# Target: AgRvs167
# Assay: as above
# How it was run: as §1
row,Binder,SPOT peptide array binding signal intensity
1,IKKRNKIRLPSGSPE,5.67

# Target: AgSho1
# Assay: as above
# How it was run: as §1
row,Binder,SPOT peptide array binding signal intensity
1,IKKRNKIRLPSGSPE,36

# Target: AgSla1-D1-D2
# Assay: as above
# How it was run: as §1
row,Binder,SPOT peptide array binding signal intensity
1,IKKRNKIRLPSGSPE,89

# Target: AgSla1-D3
# Assay: as above
# How it was run: as §1
row,Binder,SPOT peptide array binding signal intensity
1,IKKRNKIRLPSGSPE,7

# Target: CaAbp1-D1
# Assay: as above
# How it was run: as §1
row,Binder,SPOT peptide array binding signal intensity
1,IKKRNKIRLPSGSPE,1510

# Target: CaAbp1-D2
# Assay: as above
# How it was run: as §1
row,Binder,SPOT peptide array binding signal intensity
1,IKKRNKIRLPSGSPE,858

# Target: CaBbc1
# Assay: as above
# How it was run: as §1
row,Binder,SPOT peptide array binding signal intensity
1,IKKRNKIRLPSGSPE,94.2

# Target: CaBem1-D1
# Assay: as above
# How it was run: as §1
row,Binder,SPOT peptide array binding signal intensity
1,IKKRNKIRLPSGSPE,16

# Target: CaBzz1-D1
# Assay: as above
# How it was run: as §1
row,Binder,SPOT peptide array binding signal intensity
1,IKKRNKIRLPSGSPE,104

# Target: CaBzz1-D2
# Assay: as above
# How it was run: as §1
row,Binder,SPOT peptide array binding signal intensity
1,IKKRNKIRLPSGSPE,132

# Target: CaCyk3
# Assay: as above
# How it was run: as §1
row,Binder,SPOT peptide array binding signal intensity
1,IKKRNKIRLPSGSPE,17

# Target: CaFus1
# Assay: as above
# How it was run: as §1
row,Binder,SPOT peptide array binding signal intensity
1,IKKRNKIRLPSGSPE,615

# Target: CaHof1
# Assay: as above
# How it was run: as §1
row,Binder,SPOT peptide array binding signal intensity
1,IKKRNKIRLPSGSPE,1.25

# Target: CaHse1
# Assay: as above
# How it was run: as §1
row,Binder,SPOT peptide array binding signal intensity
1,IKKRNKIRLPSGSPE,38

# Target: CaLsb1
# Assay: as above
# How it was run: as §1
row,Binder,SPOT peptide array binding signal intensity
1,IKKRNKIRLPSGSPE,1.5

# Target: CaLsb4
# Assay: as above
# How it was run: as §1
row,Binder,SPOT peptide array binding signal intensity
1,IKKRNKIRLPSGSPE,79

# Target: CaMyo5
# Assay: as above
# How it was run: as §1
row,Binder,SPOT peptide array binding signal intensity
1,IKKRNKIRLPSGSPE,1.5

# Target: CaNbp2
# Assay: as above
# How it was run: as §1
row,Binder,SPOT peptide array binding signal intensity
1,IKKRNKIRLPSGSPE,271

# Target: CaRvs167
# Assay: as above
# How it was run: as §1
row,Binder,SPOT peptide array binding signal intensity
1,IKKRNKIRLPSGSPE,11.7

# Target: CaRvs167-3
# Assay: as above
# How it was run: as §1
row,Binder,SPOT peptide array binding signal intensity
1,IKKRNKIRLPSGSPE,67.2

# Target: CaSho1
# Assay: as above
# How it was run: as §1
row,Binder,SPOT peptide array binding signal intensity
1,IKKRNKIRLPSGSPE,506

# Target: CaSla1-D1-D2
# Assay: as above
# How it was run: as §1
row,Binder,SPOT peptide array binding signal intensity
1,IKKRNKIRLPSGSPE,30

# Target: CaSla1-D3
# Assay: as above
# How it was run: as §1
row,Binder,SPOT peptide array binding signal intensity
1,IKKRNKIRLPSGSPE,0.5

# Target: ScAbp1
# Assay: as above
# How it was run: as §1
row,Binder,SPOT peptide array binding signal intensity
1,IKKRNKIRLPSGSPE,39

# Target: ScBbc1
# Assay: as above
# How it was run: as §1
row,Binder,SPOT peptide array binding signal intensity
1,IKKRNKIRLPSGSPE,12.8

# Target: ScBem1-D1
# Assay: as above
# How it was run: as §1
row,Binder,SPOT peptide array binding signal intensity
1,IKKRNKIRLPSGSPE,62

# Target: ScBzz1-D1
# Assay: as above
# How it was run: as §1
row,Binder,SPOT peptide array binding signal intensity
1,IKKRNKIRLPSGSPE,20

# Target: ScBzz1-D2
# Assay: as above
# How it was run: as §1
row,Binder,SPOT peptide array binding signal intensity
1,IKKRNKIRLPSGSPE,15

# Target: ScCyk3
# Assay: as above
# How it was run: as §1
row,Binder,SPOT peptide array binding signal intensity
1,IKKRNKIRLPSGSPE,181

# Target: ScFus1
# Assay: as above
# How it was run: as §1
row,Binder,SPOT peptide array binding signal intensity
1,IKKRNKIRLPSGSPE,242

# Target: ScHof1
# Assay: as above
# How it was run: as §1
row,Binder,SPOT peptide array binding signal intensity
1,IKKRNKIRLPSGSPE,1.5

# Target: ScHse1
# Assay: as above
# How it was run: as §1
row,Binder,SPOT peptide array binding signal intensity
1,IKKRNKIRLPSGSPE,1420

# Target: ScLsb1
# Assay: as above
# How it was run: as §1
row,Binder,SPOT peptide array binding signal intensity
1,IKKRNKIRLPSGSPE,6.25

# Target: ScLsb2
# Assay: as above
# How it was run: as §1
row,Binder,SPOT peptide array binding signal intensity
1,IKKRNKIRLPSGSPE,11

# Target: ScLsb3
# Assay: as above
# How it was run: as §1
row,Binder,SPOT peptide array binding signal intensity
1,IKKRNKIRLPSGSPE,162

# Target: ScLsb4
# Assay: as above
# How it was run: as §1
row,Binder,SPOT peptide array binding signal intensity
1,IKKRNKIRLPSGSPE,13

# Target: ScMyo3
# Assay: as above
# How it was run: as §1
row,Binder,SPOT peptide array binding signal intensity
1,IKKRNKIRLPSGSPE,4

# Target: ScMyo5
# Assay: as above
# How it was run: as §1
row,Binder,SPOT peptide array binding signal intensity
1,IKKRNKIRLPSGSPE,6

# Target: ScNbp2
# Assay: as above
# How it was run: as §1
row,Binder,SPOT peptide array binding signal intensity
1,IKKRNKIRLPSGSPE,256

# Target: ScPex13
# Assay: as above
# How it was run: as §1
row,Binder,SPOT peptide array binding signal intensity
1,IKKRNKIRLPSGSPE,7.5

# Target: ScRvs167
# Assay: as above
# How it was run: as §1
row,Binder,SPOT peptide array binding signal intensity
1,IKKRNKIRLPSGSPE,33

# Target: ScSho1
# Assay: as above
# How it was run: as §1
row,Binder,SPOT peptide array binding signal intensity
1,IKKRNKIRLPSGSPE,681

# Target: ScSla1-D1-D2
# Assay: as above
# How it was run: as §1
row,Binder,SPOT peptide array binding signal intensity
1,IKKRNKIRLPSGSPE,362

# Target: ScSla1-D3
# Assay: as above
# How it was run: as §1
row,Binder,SPOT peptide array binding signal intensity
1,IKKRNKIRLPSGSPE,30

# Target: SpAbp1-D1
# Assay: as above
# How it was run: as §1
row,Binder,SPOT peptide array binding signal intensity
1,IKKRNKIRLPSGSPE,512

# Target: SpBbc1
# Assay: as above
# How it was run: as §1
row,Binder,SPOT peptide array binding signal intensity
1,IKKRNKIRLPSGSPE,2

# Target: SpBzz1-D1
# Assay: as above
# How it was run: as §1
row,Binder,SPOT peptide array binding signal intensity
1,IKKRNKIRLPSGSPE,122

# Target: SpBzz1-D2
# Assay: as above
# How it was run: as §1
row,Binder,SPOT peptide array binding signal intensity
1,IKKRNKIRLPSGSPE,2

# Target: SpCyk3
# Assay: as above
# How it was run: as §1
row,Binder,SPOT peptide array binding signal intensity
1,IKKRNKIRLPSGSPE,6.5

# Target: SpHof1
# Assay: as above
# How it was run: as §1
row,Binder,SPOT peptide array binding signal intensity
1,IKKRNKIRLPSGSPE,253

# Target: SpHof1-2
# Assay: as above
# How it was run: as §1
row,Binder,SPOT peptide array binding signal intensity
1,IKKRNKIRLPSGSPE,4.5

# Target: SpHof1-3
# Assay: as above
# How it was run: as §1
row,Binder,SPOT peptide array binding signal intensity
1,IKKRNKIRLPSGSPE,664

# Target: SpHse1
# Assay: as above
# How it was run: as §1
row,Binder,SPOT peptide array binding signal intensity
1,IKKRNKIRLPSGSPE,457

# Target: SpLsb1
# Assay: as above
# How it was run: as §1
row,Binder,SPOT peptide array binding signal intensity
1,IKKRNKIRLPSGSPE,6.5

# Target: SpLsb4
# Assay: as above
# How it was run: as §1
row,Binder,SPOT peptide array binding signal intensity
1,IKKRNKIRLPSGSPE,104

# Target: SpMyo1
# Assay: as above
# How it was run: as §1
row,Binder,SPOT peptide array binding signal intensity
1,IKKRNKIRLPSGSPE,4

# Target: SpNbp2
# Assay: as above
# How it was run: as §1
row,Binder,SPOT peptide array binding signal intensity
1,IKKRNKIRLPSGSPE,836

# Target: SpPex13
# Assay: as above
# How it was run: as §1
row,Binder,SPOT peptide array binding signal intensity
1,IKKRNKIRLPSGSPE,6

# Target: SpRvs167
# Assay: as above
# How it was run: as §1
row,Binder,SPOT peptide array binding signal intensity
1,IKKRNKIRLPSGSPE,8.5

# Target: SpSla1-D1-D2
# Assay: as above
# How it was run: as §1
row,Binder,SPOT peptide array binding signal intensity
1,IKKRNKIRLPSGSPE,1.5

# Target: SpSla1-D3
# Assay: as above
# How it was run: as §1
row,Binder,SPOT peptide array binding signal intensity
1,IKKRNKIRLPSGSPE,2
